Screens as filed in PubChem BioAssay.
Pol beta inh = blocks human DNA polymerase beta activity; Pol beta primer extension/strand displacement, fluorescence kinetic; Potency, µM (titrated, usually from 114 µM), without a hit: at the highest dose activity change, negative = inhibition, hits mostly inhibitors; 1.3% of 340,000 active; also: potency is read from the fitted curve at half-maximal effect; % is scaled to controls: 0 for no effect and ±100 for the full control effect
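Curves were derived by four-parameter Hill fits of normalized qHTS data. The kinetic fluorescent primer-extension read was taken at 0 and 10 min after 50 nM substrate, following a 15 min room-temperature preincubation of 10 nM enzyme with compounds.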
WRN helicase inh = WRN helicase (human) inhibition; Q14191; WRN helicase unwinding, fluorescent forked duplex, kinetic; Potency, µM (top dose mostly 114 µM), for inactives: top-dose activity change, negative = inhibition, actives largely listed as inhibitors; 0.46% of 360,000 active; also: potency is read from the fitted curve at half-maximal effect; % is scaled to controls: 0 for no effect and ±100 for the full control effect; nearly all actives have a fitted effect of over 55% in size
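Primary qHTS, 1536-well format. 20 nM WRN + compound, 15 min RT; start with 100 nM forked fluorophore/quencher duplex, 2 mM ATP (final); kinetic read ex 525/em 598 nm.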
Pol iota inh = DNA polymerase iota (human) inhibition; Q9UNA4; Pol iota fluorescent replication assay, 10 min; Potency, µM (doses to about 115 µM), for inactives: at the top dose activity, negative = inhibition, usual class: inhibitors; 1% of 390,000 active; AID 588590; also: potency is read from the fitted curve at half-maximal effect
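Pol iota at 10 nM preincubated 15 min with compounds at room temperature; reaction started with fluorescent substrate, 50 nM final. Fluorescence read kinetically at 0 and 10 min; buffer-only wells as negative control.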
Pol kappa inh-1 = inhibitors of human DNA polymerase kappa. Potency, µM (doses to about 107 µM), without a hit: top-dose activity, negative = inhibition, usual class: inhibitors. 0.53% of 400,000 active. purified Pol kappa, fluorescent DNA synthesis assay, 10 min. AID 588579; also: potency is read from the fitted curve at half-maximal effect; % is scaled to controls: 0 for no effect and ±100 for the full control effect
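Kinetic fluorescence screen: compound preincubated 15 min RT with 10 nM enzyme; 50 nM substrate (final) initiates; reads at 0/10 min.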
Pol eta inh-1 = inhibitors of human DNA polymerase eta; Q9Y253; recombinant Pol eta, fluorescent DNA replication assay; Potency, µM (series often up to 114 µM), inactives show at the highest dose activity change, negative = inhibition, hits mostly inhibitors; 1.2% of 390,000 active; also: potency is read from the fitted curve at half-maximal effect; % is scaled to controls: 0 for no effect and ±100 for the full control effect
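Pol eta (10 nM) was preincubated with compounds for 15 min at room temperature, after which fluorescent replication substrate (50 nM final) was added to start the reaction. Fluorescence was read kinetically at 0 and 10 min.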
FEN1 inh = blocks human flap endonuclease 1 | P39748 | Recombinant FEN1 flap cleavage, fluorescence, 15 min | Potency, µM (doses to about 114 µM), for inactives: top-dose activity change, negative = inhibition, hits mostly inhibitors | 0.35% of 390,000 active; also: potency is read from the fitted curve at half-maximal effect; % is scaled to controls: 0 for no effect and ±100 for the full control effect; nearly all actives have a fitted effect of over 65% in size
Target sequence (P39748 whole entry, looked up): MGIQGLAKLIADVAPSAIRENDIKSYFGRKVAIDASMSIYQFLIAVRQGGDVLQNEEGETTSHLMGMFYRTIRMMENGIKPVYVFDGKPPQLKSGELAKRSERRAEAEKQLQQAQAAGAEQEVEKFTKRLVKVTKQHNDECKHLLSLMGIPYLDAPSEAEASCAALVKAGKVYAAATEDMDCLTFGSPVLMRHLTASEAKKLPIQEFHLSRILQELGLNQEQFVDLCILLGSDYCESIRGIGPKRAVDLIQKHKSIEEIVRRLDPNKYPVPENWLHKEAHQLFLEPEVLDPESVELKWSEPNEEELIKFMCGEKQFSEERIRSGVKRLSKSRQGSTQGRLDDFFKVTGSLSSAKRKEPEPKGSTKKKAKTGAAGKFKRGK
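With each library titrated from low to high concentration, compounds met 10 nM FEN1 for 15 min at room temperature before 50 nM substrate was added; readings at 0 and 15 min fed four-parameter Hill curve fits.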
GALK confirm = galactokinase (human) inhibition, confirmation; shares compounds with Pol eta inh-1; purified GALK, Kinase-Glo ATP depletion luminescence; AID 2015; 70% of 150 active; Potency, µM (titrated, usually from 115 µM), for the others: top-dose activity, negative = inhibition, hits mostly inhibitors
Target sequence (P51570 whole entry, looked up): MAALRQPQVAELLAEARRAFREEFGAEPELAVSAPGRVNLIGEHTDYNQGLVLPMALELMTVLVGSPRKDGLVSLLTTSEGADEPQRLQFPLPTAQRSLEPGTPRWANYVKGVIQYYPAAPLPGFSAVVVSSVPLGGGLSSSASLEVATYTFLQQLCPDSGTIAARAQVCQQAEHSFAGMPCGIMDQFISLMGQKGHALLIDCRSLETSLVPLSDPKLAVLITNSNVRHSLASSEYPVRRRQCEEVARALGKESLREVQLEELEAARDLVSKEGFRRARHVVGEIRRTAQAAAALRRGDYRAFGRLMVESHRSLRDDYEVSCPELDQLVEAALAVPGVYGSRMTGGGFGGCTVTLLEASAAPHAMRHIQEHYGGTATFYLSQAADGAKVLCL
GALK redox cs = counter-screen for GALK inhibitors: redox cycling H2O2 generation; shares compounds with Pol eta inh-1; Phenol red-HRP H2O2 redox cycling, absorbance 600 nm; Potency, µM (series often up to 115 µM), for the others: top-dose activity change, negative = H2O2 signal, most hits filed as inhibitors; 40% of 150 active
HEK293 tox = counter-screen for GALK inhibitors: HEK293 cell cytotoxicity; shares compounds with Pol eta inh-1; HEK-293 viability, ATP luminescence (CellTiter-Glo), 24/48 h; Potency, µM (top dose mostly 46.1 µM), without a hit: at the highest dose activity change, negative = cytotoxicity, actives largely listed as inhibitors; 10% of 170 active; AID 2547; also: potency is read from the fitted curve at half-maximal effect; % is scaled to controls: 0 for no effect and ±100 for the full control effect
Pol kappa inh-2 = Pol kappa (human) inhibition, cherry-pick confirmation | shares compounds with Pol eta inh-1 | AID 720501 | Potency, µM, most hits filed as inhibitors | purified Pol-kappa, fluorescent strand-displacement substrate | 76% of 920 active; also: potency is read from the fitted curve at half-maximal effect
Pol eta inh-2 = confirmation of human DNA polymerase eta inhibitors. shares compounds with Pol eta inh-1. Potency, µM, hits mostly inhibitors. Pol eta primer extension, TAMRA/BHQ fluorescence, 10 min. 64% of 2,600 active; also: potency is read from the fitted curve at half-maximal effect
Numbers without * were called inactive; ? = inconclusive; / = no result shown; [ ] = remark or other dose. Sampled rows, rich in hits. Any-hit rate of the full collection: about 2.4%. Calls follow the shape of the dose curve; as a rule, active = well fitted curve in the direction sought with a large enough effect; inconclusive = small, poorly fitted or top-dose-only effect, or another doubt; inactive = no such curve, though single readings can be large; an effect the other way counts as inactive or inconclusive.

SMILES	Pol beta inh	WRN helicase inh	Pol iota inh	Pol kappa inh-1	Pol eta inh-1	FEN1 inh	Pol eta inh-2	others
CCCN(CCC)c1nc(N)nc(C#N)n1	/	/	17%	-6%	/	7%	/
COc1cc2ccc(=O)oc2cc1O	/	-1%	5%	16%	-8%	22%	/
COc1ccc(Cn2c(O)c(C=Nc3ccccc3C(=O)O)c3ccccc3c2=O)cc1	?	?	?	-45%	20µM*	?	67*
Nc1c(Br)cc(C=O)cc1Br	/	/	37%	3%	/	-4%	/
O=C(O)/C=C/C(=O)Nc1cccc2cccnc12	10%	1%	-4%	1%	-13%	-5%	/
O=C(CSc1ncn(-c2ccccc2)n1)Nc1nc2c(s1)CCCC2	32µM*	-26%[57.1 µM]	25µM*	0%	50µM*	-16%	?
Cc1cccc(Oc2ccccc2NS(=O)(=O)c2ccc(CCC(=O)O)cc2)c1	/	-3%[11.6 µM]	?	-44%	20µM*	-2%	85*	Pol kappa inh-2=19*
C#CCn1c(=O)c2c(nc(/C=C/c3cccc(OC)c3)n2C)n(CCCO)c1=O	/	/	/	14%[60.1 µM]	/	/	/
COc1ccc(OC)c(CCNC(=O)c2c(C)nn(-c3ccc(F)cc3)c2-n2cccc2)c1	1%	/	24%	-10%	-29%	3%	/
CCNc1nc(NCC)n2c(SCC(=O)Nc3ccc(NC(C)=O)cc3)nnc2n1	/	0%[11.6 µM]	?	?	40µM*	1%	?
CCOC(=O)NC1(NC(C)C)Oc2ccccc2O1	5%	3%	?	11%	-15%	-2%	/
FC(F)(F)C(F)(F)C(F)(F)C(F)(F)C(F)(F)F	/	/	/	3%[19.4 µM]	/	/	/
CCN1CCN(Cc2c(O)ccc3oc(C)c(C(=O)Nc4cccc(C(F)(F)F)c4)c23)CC1	8%	/	-2%	7%	-16%	6%	/
Cc1ccc(C)c(OCC(=O)Nc2cc(NC(=O)COc3cc(C)ccc3C)cc(C(=O)O)c2)c1	0%	?	?	-13%	50µM*	-25%	67*
Cc1ccc(S(=O)c2ccc([N+](=O)[O-])c3nonc23)cc1 (stereo not drawn)	/	79µM*	/	/	14µM*	/	34*	Pol kappa inh-2=?
Cc1cc(C(=O)Nc2sccc2C#N)c2ccccc2n1	2%	-1%[11.6 µM]	?	-38%	45µM*	-15%	?
Cc1ccc(C)n1-c1nc(=S)[nH][nH]1	-2%	?	?	28µM*	45µM*	-14%	76*
COc1ccc(N/N=C(/C#N)S(=O)(=O)C(C)(C)C)cc1	4%	1%	19%	3%	-23%	1%	/
CCN(CC)c1ccc(NC(=O)C2COc3ccc(OC)cc3C2)c(C)c1 (stereo not drawn)	-2%	/	8%	-2%[60.1 µM]	-7%	36%	/
CC(c1ccccc1)N1C(=O)c2ccc(C(=O)Nc3ccc(Br)cc3C(=O)O)cc2C1=O (stereo not drawn)	14%	-15%[11.6 µM]	-13%	-8%	50µM*	-32%	76*
O=C(O)c1ccc2oc(=O)c(S(=O)(=O)c3ccc(F)cc3)cc2c1	-1%	0%	-7%	0%	-22%	2%	/
COC(=O)CSc1nc(-c2ccccc2)nc2ccc(F)cc12	-2%	4%	12%	-15%	4%	-20%	/
CCCN1C(=O)c2ccccc2NC1c1ccc(OC)c(COc2cccc(OC)c2)c1 (stereo not drawn)	/	/	-12%	-7%	/	-12%	/
O=C(Nc1ccc(Cl)c([N+](=O)[O-])c1)c1ccc2c(c1)OCCO2	15%	-3%	129%	-4%	-21%	4%	/
COCc1cc(C)n(CC(=O)N/N=C/c2ccc(-c3ccc(Cl)c(C(=O)O)c3)o2)c(=O)c1C#N	20µM*	?	22µM*	?	10µM*	5%	43*
SMILES	Pol beta inh	WRN helicase inh	Pol iota inh	Pol kappa inh-1	Pol eta inh-1	FEN1 inh	Pol eta inh-2	others
COc1ccc(C2CC(c3cccs3)=NN2C(=O)CSc2nc3c(cnn3-c3ccccc3)c(=O)[nH]2)cc1 (stereo not drawn)	4%	2%	8%	-2%	-3%	-14%	/
COCCNC(=O)C(c1ccc(C)o1)N(CC1CCCO1)C(=O)Cn1nnc2ccccc21 (stereo not drawn)	-2%	5%	8%	-1%	-5%	-2%	/
O=C(CSc1ccncc1)Nc1ccc(S(=O)(=O)Nc2nccs2)cc1	2%	-30%	28µM*	?	18µM*	?	48*
O=C(Nc1sc2c(c1C(=O)O)CCC2)c1ccccc1	20µM*	?	?	?	13µM*	-14%	76*
CC1=NN(c2ccccc2)C(=O)/C1=C/c1ccc(-c2ccc(C)c(C(=O)O)c2)o1	/	?	?	-15%	25µM*	18µM*	?
CCc1ccc(CNC(=O)CN2C(=O)CCn3nc(-c4cn(C)c5ccccc45)cc32)cc1	-11%	/	-13%	-12%[60.1 µM]	1%	3%	/
Nc1cc2c(cc1[N+](=O)[O-])OCO2	28µM*	-21%[57.1 µM]	?	?	45µM*	-31%	?
